About 79,000 compounds went through this panel and 15% of them were active in at least one assay; those are over-represented in the sample as a whole. Active and inactive are the calls of the source. No stated cut-off is given here; in the data, active means growth inhibition above about 70%; inactive means the rest.
Assay: NCI Yeast Anticancer Drug Screen. Data for the CLN2oe strain (AID 163);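 further: 0% = growth of vehicle-only control cultures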
Details: S. cerevisiae CLN2oe strain, hits give high values
Description: Growth inhibition of yeast strains with defined genetic alterations is measured as a screen for potential anti-cancer activity. Selected strains with alterations in DNA damage repair or cell cycle control were exposed to compounds and growth inhibition was measured relative to vehicle treated controls. The strain used in this assay is CLN2oe

Measured: growth inhibition

CCCCCCCCCCCCCC[N+](C)(CC(=O)[O-])Cc1ccccc1 (stereo not given)
inactive: at 1.2 µM 5% | at 3.7 µM 19%
active: at 11.0 µM 99% | at 33.0 µM 99% | at 100.0 µM 99%

CCCCCCCCCCCC(=O)N(C)C
inactive: at 1.2 µM 2% | at 3.7 µM 19% | at 11.0 µM 2% | at 33.0 µM 0%
active: at 100.0 µM 98%

CCCCCCCCC/C=C/C=C/C(=O)NCC(=O)NC1C(O)C(O)C(Nc2ncnc3nc[nH]c23)OC1C(O)CO (stereo not given)
inactive: at 1.2 µM 4% | at 3.7 µM 8% | at 11.0 µM 11% | at 33.0 µM 18% | at 100.0 µM -11%

Cc1ccc(-n2cc(-c3ccc(Cl)cc3)c(C#N)c2N)cc1
inactive: at 1.2 µM -6% | at 3.7 µM -13% | at 11.0 µM -12% | at 33.0 µM -7% | at 100.0 µM -4%

CN1Cc2ccccc2/C=C\c2ccccc21
inactive: at 1.2 µM 0% | at 3.7 µM 2% | at 11.0 µM 3% | at 33.0 µM 2% | at 100.0 µM 3%

CC(C)(Br)C(=O)/C=C/c1ccc(Cl)c(Cl)c1
inactive: at 1.2 µM -3% | at 3.7 µM -1% | at 11.0 µM -5% | at 33.0 µM 0% | at 100.0 µM 0%

CC(C(=O)N1C(=O)N(C(=O)[C@H](C)C(O)c2ccccc2)[C@H](c2ccccc2)[C@H]1c1ccccc1)[C@@H](O)c1ccccc1 (stereo not given in full)
inactive: at 1.2 µM -11% | at 3.7 µM -13% | at 11.0 µM 12% | at 33.0 µM 36% | at 100.0 µM 51%

COc1cc2c(c(OC)c1OC)-c1c(cc3c(c1OC)OCO3)CC(C)C(C)(O)C2OC(=O)c1ccccc1 (stereo not given)
inactive: at 1.2 µM 27% | at 3.7 µM 17% | at 11.0 µM 16% | at 33.0 µM 20% | at 100.0 µM 45%

Source: PubChem BioAssay (NCI)
